What all share (test): NCI-60 one-dose screen, 48 h (100 = growth as untreated, 0 = no growth, -100 = all killed)
Conditions in all cases: 10 µM unless noted

Assay [1] relates to DU-145 prostate.
Assay [2] has as its system K-562 leukemia.
For assay [3], the system named is MALME-3M melanoma.
Assay [4] has as its system MDA-MB-231 breast.
For assay [5], the system named is RXF 393 renal.
For assay [6], the system named is SF-268 CNS.
Assay [7] concerns SF-295 CNS.
The subject of assay [8] is SF-539 CNS.
In assay [9] the test system is UACC-257 melanoma.
Assay [10] deals with M14 melanoma.

Structures are written as SMILES. Compounds without any hit were thinned out: in the full panel of roughly 83,000, 20% have a hit.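 Single-concentration screen, 48 h exposure, 96-well plates. Endpoint: percent growth. Below 10 = active.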 A number with no mark means an inactive call. Calls of active or inactive are those of the source.

Regarding `CN1CC(CNC(=O)OCc2ccccc2)CC2c3cccc4c3c(cn4C)CC21` (stereo not given), the growth in assay [1] is 56.8%; in assay [2], 3.66% (active); in assay [3], -16% (active); in assay [4] it was 27.3%; in [5], 8.6% (active); in assay [6], 59%. In addition, the growth in assay [7] is 25.8%; in assay [8], 28.6%; in [9] it was -60.4% (active); in [10], -58% (active).
For the compound `[Cl][Hg][n]1c(-c2ccco2)nc2ccccc21`, the growth is 97.3% in [1]; 78.8% in assay [2]; 119% in assay [3]; 100% in assay [4]; 104% in [5]; 105% in [6]. Moreover, the growth was 106% in [7], 99.3% in assay [8], 103% in [9] and 86.1% in assay [10].
`C[C@]12CCc3sc(-c4cccc(F)c4)nc3C1=CC[C@@H]1[C@@H]2CC[C@]2(C)C(=O)CC[C@@H]12`: the growth is 22.9% in assay [1]; 7.01% (active) in assay [2]; 37.6% in assay [3]; 62% in [4]; -22.5% (active) in assay [5]; 52.4% in assay [6]. The growth is -18.9% (active) in assay [7], -33.4% (active) in assay [8], 77.4% in assay [9] and 57.4% in assay [10].
`C/C(=C\c1ccn(-c2ccc(N)c(F)c2)n1)[C@@H]1C[C@@H]2O[C@]2(C)CCC[C@H](C)[C@H](O)[C@@H](C)C(=O)C(C)(C)[C@@H](O)CC(=O)O1`: the growth in assay [1] is -26% (active); in assay [2], 10.5%; in assay [3], 46.3%; in assay [4] it was 19.6%; in assay [5] it was 0.639% (active); in assay [6] it was 30%. For the same compound, the growth was 17.1% in assay [7], -26.4% (active) in assay [8], 68.7% in assay [9] and 13.3% in assay [10].
In the case of `COc1ccc(-n2c(C)nc3cc(OC)c(OC)cc3c2=O)cc1OC`, the growth in [1] is 105%; in assay [2], 104%; in assay [3] it was 62.3%; in [4] it was 116%; in assay [5] it was 118%; in assay [6], 97.2%. Besides, the growth in assay [7] was 100%; in assay [8], 96.2%; in [9], 102%; in assay [10] it was 106%.
Take `COc1cc(/C=C\c2cc(OC)c(OC)c(OC)c2)cc(NS(=O)(=O)c2cccc(Cl)c2)c1OC`: the growth in [1] was -31.6% (active); in assay [2] it was 11.2%; in [3] it was 112%; in [4], 27%; in [5], 37.8%; in assay [6], -2.74% (active). The growth in assay [7] was 13.8%; in assay [8], -0.958% (active); in assay [9], 57.3%; in assay [10] it was 9.89% (active).
For the compound `CC[C@H](C)[C@H](NC(=O)[C@H]1CCCCN1C)C(=O)N(C)[C@H](C[C@@H](O)c1nc(C(=O)N[C@@H](Cc2ccccc2)C[C@H](C)C(=O)O)cs1)C(C)C`, the growth in assay [1] is 112%; in assay [2] it was 42.1%; in [3], 77.6%; in assay [4] it was 95.2%; in assay [5], 96.9%; in assay [6], 88.2%. The growth was 90.6% in assay [7], 83.6% in assay [8], 76.1% in [9] and 64.5% in assay [10].
`O=P(Oc1ccc(Cl)cc1)(N1CC1)N1CC1`: the growth in [1] is 54.4%; in assay [2] it was 85.3%; in assay [3], 104%; in assay [4] it was 106%; in assay [5] it was 73.9%; in [6], 89%. In addition, the growth was 66.2% in assay [7], 81.4% in assay [8], 94.8% in [9] and 86.5% in assay [10].
With `CC12CCC(O)CC1=CCC1C2CCC2(C)C(O)CCC12` (stereo not given), the growth in assay [1] is 105%; in assay [2], 115%; in assay [3], 102%; in assay [4], 105%; in [5] it was 101%; in [6], 102%. Besides, the growth in assay [7] was 96.2%; in assay [8], 98.9%; in assay [9], 110%; in assay [10], 106%.
Turning to `COc1ccc(/C=C\c2cc(OC)c(OC)c(OC)c2)cc1NS(=O)(=O)c1ccc(Cl)cc1`, the growth was 94% in [1]; 36.8% in [2]; 59.5% in assay [3]; 66% in assay [4]; 65.8% in assay [5]; 79.4% in [6]. Besides, the growth in [7] was 69.3%; in assay [8], 82.6%; in assay [9], 69%; in assay [10], 62.4%.
As to `Cc1ccccc1NC(=NCCCN1CC1)Nc1ccccc1C`, the growth in assay [1] was 90.1%; in [2] it was 94%; in assay [3] it was 105%; in assay [4], 64.4%; in assay [5], 85.3%; in assay [6] it was 86.5%. Besides, the growth in [7] is 103%; in assay [8], 109%; in assay [9] it was 103%; in assay [10], 91.3%.
Consider `C1CCC([PH+](C2CCCCC2)C2CCCCC2[PH+](C2CCCCC2)C2CCCCC2)CC1.[Au].[CH-]1CCCCC1CC1CCCC[N-]1` (stereo not given), for which the growth in assay [1] was -51.1% (active); in assay [2], 3.54% (active); in assay [3] it was -43.5% (active); in assay [4], -44.6% (active); in [5] it was -92.7% (active); in assay [6], -33.6% (active). The growth was -38.8% (active) in [7], -75.1% (active) in [8], -37.3% (active) in [9] and -54.6% (active) in assay [10].
